# PubChem BioAssay (NCATS)
# Results filed as inconclusive are left out. Activity calls are given as the source filed them. Calls follow the shape of the dose curve; as a rule, active = well fitted cell-killing curve with a large enough effect; inconclusive = small, poorly fitted or top-dose-only effect, or effect the other way; inactive = no such curve, though single readings can be large or run the other way.
# Experiment: Quantitative High-Throughput drug screen in 47 multiple myeloma cell lines against the NCATS MIPE library collection: UTMC2_PLB cell viability assay (AID 1919868); also: nearly all actives have a fitted effect of over 55% in size
# Settings: CellTiter-Glo ATP luminescence, 48 h; viability (% of DMSO control): at 45.8 µM (top of the series)
# Text: PI: Beverly A. Mock Ph.D.
# Laboratory of Cancer Biology and Genetics,
# Center for Cancer Research, National Cancer Institute,
# National Institute of Health, Bethesda, Maryland
# Drug resistance and disease progression are common in multiple myeloma (MM) patients, underscoring the need for new therapeutic combinations. […] We hypothesized that effective combinations would reduce MYC expression and enhance p16 activity. […] These preclinical data identify potentially useful drug combinations for evaluation in drug-resistant MM and reveal potential mechanisms of combined drug sensitivity.
# Described herein is the primary MIPE qHTS used to cherrypick compounds. Validated compounds were then further tested for potential synergistic activiy.
# [1] Peat TJ, Gaikwad SM, Dubois W, Gyabaah-Kessie N, Zhang S, Gorjifard S, Phyo Z, Andres M, Hughitt VK, Simpson RM, Miller MA, Girvin AT, Taylor A, Williams D, D'Antonio N, Zhang Y, Rajagopalan A, Flietner E, Wilson K, Zhang X, Shinn P, Klumpp-Thomas C, McKnight C, Itkin Z, Chen L, Kazandijian D, Zhang J, Michalowski AM, Simmons JK, Keats J, Thomas CJ, Mock BA. Drug combinations identified by high-throughput screening promote cell cycle transition and upregulate Smad pathways in myeloma. Cancer Lett. 2023 Aug 1;568:216284. doi: 10.1016/j.canlet.2023.216284. Epub 2023 Jun 24. PMID: 37356470; PMCID: PMC10408729.
# SEQUENCE No. (e.g., 1, 2, 3, etc.); […] (e.g., Cells, Incubation, Reagent, etc.); VALUE and DESCRIPTION.
# 1; Cells; 5 uL; white, solid bottom 1536-well Greiner assay plate.
# 2; Compounds; 23 nL; Kalypsis pin tool (Wako USA) equipped with a 1536-well pin head to transfer to the assay plates.
# 3; Incubation; 48 hours; 37C incubation.
# 4; Reagent;5uL; CellTiter Glo (Promega).
# 5; Detector; 425V; Luminescence; Viewlux PerkinElmer.
# NOTES (numbers refer to Sequence numbers above)
# 1. The cell-based screening methods employed in this study were like those previously published. Briefly, the corresponding myeloma cell lines were screened in 1,536-well plates with 500 cells, 5-uL per well for inhibition of cell viability (assessed by measuring ATP levels with CellTiterGlo).
# 2. NCATS MIPE 4.0 library of approved and investigational drugs were added using the Kalypsis pin tool. Wells treated with DMSO only for 100% viability and media only for 0% viability were used as controls.
# 3. The assay plates were covered and incubated for 48 hours in a 37C, 5% CO2 incubator with controlled humidity.
# 4. After 48 hours, CellTilter-GloTM luminescent substrate mix (Promega) reagent was added to the assay plate and plates we incubated for 5 min at room temperature.
# 5. Signal was measured as median relative luminescence units on a ViewLux (PerkinElmer) multiplate reader.
# [1] Heske CM, Davis MI, Baumgart JT, Wilson K, Gormally MV, Chen L, Zhang X, Ceribelli M, Duveau DY, Guha R, Ferrer M, Arnaldez FI, Ji J, Tran HL, Zhang Y, Mendoza A, Helman LJ, Thomas CJ. Matrix Screen Identifies Synergistic Combination of PARP Inhibitors and Nicotinamide Phosphoribosyltransferase (NAMPT) Inhibitors in Ewing Sarcoma. Clin Cancer Res. 2017 Dec 1;23(23):7301-7311. doi: 10.1158/1078-0432.CCR-17-1121. Epub 2017 Sep 12. PMID: 28899971; PMCID: PMC6636827.
# Potency is read from the fitted curve at half-maximal effect.
SMILES,Potency,viability (% of DMSO control)
Cc1ccccc1-n1c(Cn2cnc3c(N)ncnc32)nc2cccc(C)c2c1=O,66.2 nM (active),–
CC(C)N[C@@H]1CCn2c(=O)[nH]c3cccc(c32)[C@@H]1O,10500 nM (active),–
O=C1CCC[C@@H]2[C@H]3CCCN4CCC[C@@H](CN12)[C@@H]34,inactive,–
C1=C2CCCN[C@H]2[C@@H]2C[C@H]1[C@@H]1CCCCN1C2,inactive,–
CCN1CCN(C(=O)Cc2ccc(Nc3ncc(F)c(Nc4ccc(C(=O)Nc5ccccc5Cl)cc4)n3)cc2)CC1,1320 nM (active),–
CN(C)NC(=O)CCC(=O)O,37.2 nM (active),–
C[C@]12CC[C@H](O)CC1=CC[C@H]1[C@H]3CCC(=O)[C@@]3(C)CC[C@@H]12,inactive,–
CO[C@H]1CCC(O[C@H]2C[C@H]([C@]3(C)CC[C@]4(C[C@H](O)[C@@H](C)[C@@H]([C@@H](C)C=C(C)C(=O)[C@H](C)C[C@H](C)C(=O)O)O4)O3)O[C@]3(O[C@@H]([C@H]4O[C@@](O)(CO)[C@H](C)C[C@H]4C)C[C@H]3C)[C@H]2C)O[C@H]1C (stereo not given in full),469 nM (active),–
COC[C@H]1OC(=O)c2coc3c2[C@@]1(C)C1=C(C3=O)[C@@H]2CC[C@H](O)[C@@]2(C)C[C@@H]1OC(C)=O,296 nM (active),–
CC1=C(O)C(=O)C=C2C1=CC=C1[C@@]2(C)CC[C@@]2(C)[C@@H]3C[C@](C)(C(=O)O)CC[C@]3(C)CC[C@]12C,1480 nM (active),–
Cc1c(C(=O)Nc2cccc(C(F)(F)F)c2)cc(-c2ccccc2)n1CCCN1CCOCC1,5900 nM (active),–
CCOP(=O)(OCC)C(C)NC(=O)N(CCCl)N=O (stereo not given),inactive,–
COc1ccc(N(C(=O)Oc2c(C)cccc2C)c2ccnc(Nc3ccc(N4CCN(C)CC4)cc3)n2)c(OC)c1,–,84% (active)
CC=C(C)C(=O)O[C@H]1C(C)=C2[C@@H]3OC(=O)[C@@](C)(O)[C@@]3(O)[C@@H](OC(=O)CCC)C[C@](C)(OC(C)=O)[C@@H]2[C@@H]1OC(=O)CCCCCCC,743 nM (active),–
COc1ccc2c(c[n+](C)c3c4cc5c(cc4ccc23)OCO5)c1OC,5260 nM (active),–
Cc1[nH]nc2ccc(-c3cncc(OC[C@@H](N)Cc4c[nH]c5ccccc45)c3)cc12,372 nM (active),–
COCC1(CO)C(=O)C2CCN1CC2 (stereo not given),11800 nM (active),–
O=c1[nH]c2ccccc2n1C1CCN(Cc2ccc(-c3[nH]c4cc5ncnc5cc4nc3-c3ccccc3)cc2)CC1,13200 nM (active),–
CC(C)N(CCNC(=O)CN1CCCC1=O)C(C)C,inactive,–
CC[C@H]1C=CC=CC[C@@H](C)[C@H](O)[C@@](C)(O)C(=O)[C@@H](C)[C@H](O)[C@@H](C)C(=O)[C@@H](C)[C@H](O)[C@@H](C)C=CC(=O)O[C@@H]2[C@@H](C)[C@H](CC1)O[C@]1(CC[C@H](C)[C@H](C[C@@H](C)O)O1)[C@H]2C,1 nM (active),–

SMILES,Potency,viability (% of DMSO control)
CC(C)(O)C=CC(=O)[C@](C)(O)[C@H]1[C@H](O)C[C@]2(C)[C@@H]3CC=C4[C@@H](C=C(O)C(=O)C4(C)C)[C@]3(C)C(=O)C[C@@]12C,41.8 nM (active),–
C[C@H]1CCCC=CC2C[C@H](O)C[C@@H]2[C@H](O)C=CC(=O)O1 (stereo not given in full),inactive,–
CN1CCN(c2ccc([N+](=O)[O-])c3no[n+]([O-])c23)CC1,18700 nM (active),–
CC(=O)Nc1ccc(OC[C@](C)(O)C(=O)Nc2ccc([N+](=O)[O-])c(C(F)(F)F)c2)cc1,inactive,–
CN[C@@H]1Cc2cccc3[nH]c(=O)n(c23)C1,inactive,–
C[C@@]12OC(=O)[C@]1([C@@H](O)[C@@H]1C=CCCC1)NC(=O)[C@H]2CCCl,23.5 nM (active),–
O=[N+]([O-])c1ncc[nH]1,inactive,–
CC[C@@H]1[C@@H](C)O[C@@](O)([C@@H](C)[C@H](O)[C@H](C)[C@H]2OC(=O)C=CC=C[C@@H](C)[C@@H]([C@@H](C)[C@@H](O)[C@H](C)[C@@]3(O)C[C@H](O[C@H]4C[C@H](O)[C@H](O)[C@H](C)O4)[C@H](CC)[C@@H](C)O3)OC(=O)C=CC=C[C@@H]2C)C[C@H]1O[C@H]1C[C@H](O)[C@H](O)[C@H](C)O1,1050 nM (active),–
COc1ccc2c(c1)[C@]13CCCCC1C(C2)N(C)CC3 (stereo not given in full),inactive,–
CC[C@@]1(O)C(=O)OCc2c1cc1n(c2=O)Cc2cc3ccccc3nc2-1,16.6 nM (active),–
Cc1c(N)nc([C@H](CC(N)=O)NC[C@@H](N)C(N)=O)nc1C(=O)N[C@H](C(=O)N[C@@H](C)[C@H](O)[C@@H](C)C(=O)N[C@@H](C(=O)NCCc1nc(-c2nc(C(=O)NCCC[S+](C)C)cs2)cs1)[C@@H](C)O)C(O[C@H]1O[C@H](CO)[C@H](O)[C@@H](O)[C@@H]1O[C@H]1O[C@H](CO)[C@@H](O)[C@H](OC(N)=O)[C@H]1O)c1cnc[nH]1 (stereo not given in full),209 nM (active),–
COC1=C[C@@H]2[C@@H]3Cc4ccc(OC)c(O)c4[C@]2(CCN3C)CC1=O,4690 nM (active),–
CCCC[N+]1(C)[C@H]2CC(OC(=O)[C@H](CO)c3ccccc3)C[C@H]1[C@H]1O[C@H]12 (stereo not given in full),inactive,–
COc1cc2cc(c1Cl)N(C)C(=O)C[C@H](OC(=O)C(C)C)[C@]1(C)O[C@H]1[C@H](C)[C@@H]1C[C@@](O)(NC(=O)O1)[C@H](OC)C=CC=C(C)C2,inactive,–
C[C@@H]1CC[C@@]2(OC1)O[C@H]1C[C@H]3[C@@H]4CC=C5C[C@@H](O[C@@H]6O[C@H](CO)[C@@H](O[C@@H]7O[C@@H](C)[C@H](O)[C@@H](O)[C@@H]7O)[C@H](O)[C@@H]6O[C@@H]6O[C@@H](C)[C@H](O)[C@@H](O)[C@@H]6O)CC[C@]5(C)[C@@H]4CC[C@]3(C)[C@@H]1[C@H]2C,2640 nM (active),–
CCCCCC[C@H]1C(=O)O[C@H](C)[C@H](NC(=O)c2cccc(NC=O)c2O)C(=O)O[C@@H](C)[C@@H]1OC(=O)CC(C)C,52.6 nM (active),–
CC(=O)OCC1=C(C(=O)O)N2C(=O)[C@@H](N)[C@@H]2SC1,inactive,–
O=C1C=CC[C@@H]2[C@H]3CCCN4CCC[C@@H](CN12)[C@@H]34,inactive,–
COC1=CC(C)=C[C@@H](C)[C@@H](O)[C@@H](C)CC(C)=CC=C[C@H](OC)[C@H]([C@@H](C)[C@@H](O)[C@H](C)[C@@]2(O)C[C@@H](O)[C@H](C)[C@@H](C(C)C)O2)OC1=O,1 nM (active),–
CCOC(=O)c1c(C(C#N)=CN)c2ccc(Cl)c(Cl)c2n1C,inactive,–
